Compounds without any hit were thinned out: in the full panel of roughly 83,000, 20% have a hit.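 Single-concentration screen, 48 h exposure, 96-well plates. Endpoint: percent growth. Below 10 = active.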 Active and inactive are the calls of the source.
What was measured:
Experiment in all cases: NCI-60 one-dose screen, 48 h (100 = growth as untreated, 0 = no growth, -100 = all killed)
Settings in all cases: 10 µM
[1] = test system: HCT-15 colon
[2] = test system: HT29 colon
[3] = test system: SNB-75 CNS
[4] = test system: SNB-19 CNS
[5] = test system: U251 CNS
[6] = test system: PC-3 prostate
[7] = test system: SK-MEL-5 melanoma
[8] = test system: UACC-62 melanoma
[9] = test system: LOX IMVI melanoma
[10] = test system: SK-MEL-28 melanoma
[11] = test system: SK-MEL-2 melanoma
[12] = test system: SN12C renal
[13] = test system: UO-31 renal
[14] = test system: TK-10 renal
[15] = test system: ACHN renal
[16] = test system: CAKI-1 renal
[17] = test system: A498 renal
[18] = test system: CCRF-CEM leukemia
[19] = test system: MOLT-4 leukemia

Measured: growth

COc1cccc2c1C(=O)c1c(O)c3c(c(O)c1C2=O)C[C@@](O)(C(=O)COC(=O)c1ccccc1)C[C@@H]3OC1CC(N)C(O)C(C)O1 (stereo not given in full)
active: [1] -72% | [2] -95.1% | [3] -84.3% | [4] -75.4% | [5] -95.4% | [6] -95.6% | [7] -97.2% | [8] -97% | [9] -87.1% | [10] -88.9% | [11] -92% | [12] -86% | [13] -93.1% | [14] -79.8% | [15] -95.6% | [16] -89.3% | [17] -66.2% | [18] -54% | [19] -66%

CCN1CCN(c2ccc(Nc3ncnc4c3nnn4CCc3cc(OC)cc(OC)c3)cc2)CC1
inactive: [1] 63.6% | [2] 57.9% | [3] 79.8% | [4] 94% | [5] 77.4% | [6] 82.2% | [7] 73.5% | [8] 93.9% | [9] 88.1% | [10] 101% | [11] 110% | [12] 93.7% | [13] 81.3% | [14] 114% | [15] 106% | [16] 102% | [17] 65.6% | [18] 86.4% | [19] 88.9%

O=NN(CCCl)C(=O)Nc1ccc(NC(=O)N(CCCl)N=O)cc1
inactive: [1] 94.5% | [2] 115% | [3] 64% | [4] 68.6% | [5] 55.7% | [6] 86.5% | [7] 97.1% | [8] 63.9% | [9] 58.5% | [10] 98.8% | [11] 129% | [12] 90.7% | [13] 96.6% | [14] 114% | [15] 96.4% | [16] 100% | [17] 67.1% | [18] 102% | [19] 97.2%

Fc1cc(-c2ncc(-c3cc(F)c(F)c(F)c3)c(NC3CCCCCC3)n2)cc(F)c1F
inactive: [1] 97% | [2] 115% | [3] 85.7% | [4] 99.7% | [5] 83.4% | [6] 90.6% | [7] 98.1% | [8] 89.4% | [9] 102% | [10] 98.4% | [11] 111% | [12] 87.9% | [13] 88.8% | [14] 152% | [15] 106% | [16] 87.6% | [17] 96.8% | [18] 96.2% | [19] 102%

C[N+]1(CC2CO2)CCCCCC1 (stereo not given)
inactive: [1] 94.9% | [2] 112% | [3] 92.9% | [4] 104% | [5] 107% | [6] 102% | [7] 98.1% | [8] 102% | [9] 105% | [10] 104% | [11] 118% | [12] 102% | [13] 93.4% | [14] 114% | [15] 101% | [16] 100% | [17] 87.8% | [18] 109% | [19] 112%

Cc1cc(C)c2c(Nc3ncnc4c3sc3nc(C)cc(C)c34)n[nH]c2n1
inactive: [1] 93.2% | [2] 102% | [3] 94.4% | [4] 95.8% | [5] 99.4% | [6] 88.4% | [7] 99.1% | [8] 95.4% | [9] 95.5% | [10] 94.5% | [11] 114% | [12] 99.3% | [13] 90.9% | [14] 104% | [15] 93.6% | [16] 101% | [17] 92.3% | [18] 95.3% | [19] 94.1%

CC(C)c1ncc(CO)n1Cc1c(Cl)cccc1Cl
inactive: [1] 97.7% | [2] 99.4% | [3] 91.6% | [4] 142% | [5] 101% | [6] 94.4% | [7] 100% | [8] 108% | [9] 104% | [10] 120% | [11] 101% | [12] 113% | [13] 90.1% | [14] 95% | [15] 99.9% | [16] 100% | [17] 77.8% | [18] 103% | [19] 101%

CCCc1c(C)nc2scc(-c3ccc(Cl)cc3)n2c1=O
inactive: [1] 101% | [2] 101% | [3] 97.9% | [4] 105% | [5] 97.2% | [6] 97.3% | [7] 99.1% | [8] 100% | [9] 95.8% | [10] 112% | [11] 95.1% | [12] 96.3% | [13] 73% | [14] 102% | [15] 95.3% | [16] 96.6% | [17] 98.2% | [18] 95% | [19] 87.1%

CCOCC[P+](c1ccccc1)(c1ccccc1)c1ccccc1
inactive: [1] 98.8% | [2] 34.2% | [3] 46.7% | [4] 48% | [5] 38.3% | [6] 33.4% | [7] 21.6% | [8] 33% | [9] 52.5% | [10] 67.9% | [11] 51.2% | [12] 59% | [13] 75.9% | [14] 57.3% | [15] 94.2% | [16] 85.5% | [17] 72% | [18] 34.7% | [19] 47.6%

CCc1nn2c(-c3ccccc3)c(-c3cc(OC)c(OC)c(OC)c3)nc2s1
inactive: [1] 72.9% | [2] 74.5% | [3] 45.9% | [4] 85.3% | [5] 98.8% | [6] 71.4% | [7] 71.9% | [8] 71.8% | [9] 88.2% | [10] 29.5% | [11] 37.9% | [12] 88.1% | [13] 57.6% | [14] 82.2% | [15] 85.8% | [16] 69.4% | [17] 62.5% | [18] 70.9% | [19] 72.4%

COc1ccc2nc(C)cc(Nc3ccc(Cl)cc3)c2c1
inactive: [1] 99.1% | [2] 116% | [3] 102% | [4] 104% | [5] 97.1% | [6] 100% | [7] 93.7% | [8] 99% | [9] 105% | [10] 105% | [11] 104% | [12] 97.4% | [13] 91.1% | [14] 109% | [15] 105% | [16] 101% | [17] 103% | [18] 94.5% | [19] 110%

CCCCC(CC#N)(CCC)CCC
inactive: [1] 99% | [2] 99% | [3] 80.6% | [4] 106% | [5] 102% | [6] 99.2% | [7] 106% | [8] 118% | [9] 92.1% | [10] 99.6% | [11] 102% | [12] 106% | [13] 90.6% | [14] 92.7% | [15] 102% | [16] 90.3% | [17] 103% | [18] 94.7% | [19] 97.5%

Cc1ccc(-n2nnc3c(sc4ccccc43)c2=O)cc1
active: [2] 5.36% | [13] 9.98%
inactive: [1] 89.3% | [3] 31.4% | [4] 44.2% | [5] 18% | [6] 61.7% | [7] 76.9% | [8] 85.4% | [9] 39.3% | [10] 89.9% | [11] 83% | [12] 76.7% | [14] 56.7% | [15] 15.2% | [16] 48.7% | [17] 102% | [18] 76.3% | [19] 90.6%

COc1cc(C(=O)n2nc(N)c3c(C)cc(C)nc32)cc(OC)c1OC
inactive: [1] 33.2% | [2] 24% | [3] 57.9% | [4] 98.4% | [5] 72.1% | [6] 81.2% | [7] 73.8% | [8] 80.5% | [9] 54% | [10] 97.6% | [11] 30.3% | [12] 79.8% | [13] 84.7% | [14] 98.3% | [15] 91.9% | [16] 76.7% | [17] 60.2% | [18] 57.6% | [19] 36%

NCCNc1ccc2cc(-c3nc4ccccc4[nH]3)c(=O)oc2c1
inactive: [1] 79.4% | [2] 108% | [3] 85.1% | [4] 105% | [5] 94.9% | [6] 79.7% | [7] 93.5% | [8] 87.4% | [9] 85% | [10] 93.7% | [11] 106% | [12] 92.2% | [13] 81.7% | [14] 128% | [15] 95.8% | [16] 96.3% | [17] 94.7% | [18] 81.9% | [19] 88.4%
